Molecules are shown by their SMILES. Active and inactive are the calls of the source. How the source made its calls: active means hit-call score of the fitted dose curve at least 0.9, where 1 is the maximum; inactive means score below 0.9.

A short description of assay [1]: ATG_CRE_CIS: Attagene CIS-FACTORIAL HepG2 Assay for human cAMP Responsive Element (CRE) binding protein 3 (AID 2282926). The note with it: HepG2 CRE cis-reporter, Attagene multiplexed mRNA; actives raise or lower the signal. Put shortly:
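Cells carrying cis-regulated reporter constructs respond through their own endogenous factors. After 24 h treatment, RNA is reverse-transcribed, amplified, labelled and sized by capillary electrophoresis; up- and down-regulation are both scored against vehicle.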

Assay [2] addresses CCAAT/enhancer-binding protein beta (Homo sapiens) (UniProt P17676). Put plainly: ATG_C_EBP_CIS: Attagene CIS-FACTORIAL HepG2 Assay for human CCAAT/Enhancer Binding Protein (C/EBP) beta (AID 2282927). The conditions noted are these: HepG2 Attagene cis-factorial transcription factor reporter; actives raise or lower the signal. Put shortly: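 HepG2, transient MRTU transfection, 24 h treatment. RT-PCR plus CE fluorescence; DMSO negative control, bidirectional fit.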

Assay [3] in a line: ATG_DR4_LXR_CIS: Attagene CIS-FACTORIAL HepG2 Assay for human Liver X Receptor (LXR), DR4 submotif (AID 2282929). The note with it: HepG2 Attagene DR4 cis-reporter, mRNA transcription; actives raise or lower the signal. Put shortly:
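DR4 cis-reporter in HepG2, 24 h exposure. Detection: RT-PCR, 6-FAM labelling, CE fragment analysis. Endpoint fitted bidirectionally, DMSO = baseline.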

Assay [4] is described as follows: ATG_AP_2_CIS: Attagene CIS-FACTORIAL HepG2 Assay for human Activator Protein 2 (AP-2) (AID 2282932). The conditions noted are these: HepG2 AP-2 cis-reporter, Attagene transcription factor profiling; actives raise or lower the signal. In short, it runs like this: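 Read-out: fluorescent reporter mRNA via RT-PCR and capillary electrophoresis, 24 h post-dose in transiently transfected HepG2. Endogenous factors drive cis-promoter reporters; gain or loss of signal fitted bidirectionally against DMSO.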

Assay [5] in a line: ATG_BRE_CIS: Attagene CIS-FACTORIAL HepG2 Assay for human Bone Morphogenetic Protein (BMP) Response Element (BRE) (AID 2282933). The note with it: HepG2 BMP response element reporter, Attagene transcription factor profiling; actives raise or lower the signal. In short, it runs like this: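 Multiplexed cis-reporter assay, HepG2, 24 h exposure. mRNA from reporter units quantified via RT-PCR/CE; DMSO baseline; bidirectional curve fit.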

Assay [6] deals with Transcription factor E2F1 (Homo sapiens) (UniProt Q01094). Put plainly: ATG_E2F_CIS: Attagene CIS-FACTORIAL HepG2 Assay for human E2F Transcription Factor 1 (AID 2282935). The note with it: HepG2 Attagene cis-reporter, E2F reporter RNA transcripts; actives raise or lower the signal. Put shortly: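 Transient MRTU transfection of HepG2; 24 h compound exposure; RNA → oligo(dT) RT → PCR → FAM label → HpaI cut → CE fluorescence. Gain/loss of signal fit against DMSO.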

A short description of assay [7]: ATG_EGR_CIS: Attagene CIS-FACTORIAL HepG2 Assay for human Early Growth Response 1 (EGR1) (AID 2282938). The conditions noted are these: HepG2 Attagene CIS-FACTORIAL EGR reporter mRNA; actives raise or lower the signal. In short, it runs like this:
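Endpoint derived by bidirectional fitting versus DMSO vehicle. Method: cis-promoter reporter units transfected into HepG2, 24 h dosing, RNA isolation, RT-PCR with 6-FAM primer extension and HpaI digestion, then capillary electrophoresis fluorescence detection.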

Assay [8] can be described thus: ATG_M_19_CIS: Attagene CIS-FACTORIAL HepG2 Assay for M19 Transcription Factor (Internal Marker) (AID 2282939). The conditions noted are these: HepG2 Attagene CIS-FACTORIAL M19 internal marker reporter; actives raise or lower the signal. Put shortly: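 Signals come from fluorescence of labelled reporter-specific PCR fragments resolved by capillary electrophoresis, following 24 h treatment of HepG2 cells transfected with cis-promoter reporter units; activity was fitted in both directions relative to DMSO.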

Assay [9] is described as follows: ATG_Ets_CIS: Attagene CIS-FACTORIAL HepG2 Assay for human Erythroblast Transformation Specific (ETS) (AID 2282941). The note with it: HepG2 ETS cis-reporter transcription, actives raise or lower the signal. Put shortly: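 Multiplexed reporter transcript profiling: HepG2, 24 h treatment, total RNA to cDNA, PCR, 6-FAM labelling, HpaI cut, capillary electrophoresis. Gain- or loss-of-signal fitted against DMSO.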

In assay [10] the target is Hepatocyte nuclear factor 3-beta (Homo sapiens) (UniProt Q9Y261). The assay is described as follows: ATG_FoxA2_CIS: Attagene CIS-FACTORIAL HepG2 Assay for human Forkhead box A2 (FOXA2) (AID 2282942). The conditions noted are these: HepG2 cis-reporter transcription factor activity, 24 h; actives raise or lower the signal. In short, it runs like this:
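Measured: reporter mRNA induction or loss in HepG2 transiently carrying multiple cis-regulated reporter units, 24 h after dosing. Quantified by RT-PCR plus capillary electrophoresis, normalised to DMSO.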

Assay [11] can be described thus: ATG_FoxO_CIS: Attagene CIS-FACTORIAL HepG2 Assay for human Forkhead box O (FoxO) (AID 2282943). The note with it: HepG2 Attagene cis-reporter, FoxO element, mRNA; actives raise or lower the signal. Put shortly:
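Transfected HepG2 reporter cells exposed to test chemical for 24 h; reporter RNA measured by reverse transcription, PCR and fluorescent capillary electrophoresis; curves fitted for increases and decreases against DMSO.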

Assay [12] in a line: ATG_GATA_CIS: Attagene CIS-FACTORIAL HepG2 Assay for human GATA Binding Protein (AID 2282944). The conditions noted are these: HepG2 GATA cis-element reporter, Attagene multiplex mRNA; actives raise or lower the signal. Put shortly:
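After transfecting HepG2 cells with multiple cis-regulated reporter units, chemicals are dosed for 24 h; isolated RNA undergoes RT-PCR and fluorescent labeling before capillary electrophoresis, with activity expressed against DMSO.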

Assay [13] can be described thus: ATG_GLI_CIS: Attagene CIS-FACTORIAL HepG2 Assay for human Zinc Finger Protein GLI1 (AID 2282945). The conditions noted are these: HepG2, Attagene cis-factorial reporter mRNA, GLI element; actives raise or lower the signal. In short, it runs like this: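 Transiently transfected HepG2 cells report endogenous transcription factor activity via cis-element-driven reporter units. After 24 h compound exposure, reporter mRNA was measured by RT-PCR with capillary electrophoresis; bidirectional fitting against DMSO baseline.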

A short description of assay [14]: ATG_M_06_CIS: Attagene CIS-FACTORIAL HepG2 Assay for M06 Transcription Factor (Internal Marker) (AID 2282950). The conditions noted are these: HepG2 Attagene CIS-FACTORIAL M06 internal marker reporter; actives raise or lower the signal. Put shortly:
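HepG2 liver cells, 24 h exposure. Reporter transcripts from transfected cis-element constructs quantified by RT-PCR/capillary electrophoresis fluorescence. Bidirectional curve fit against DMSO.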

Assay [15] in a line: ATG_MRE_CIS: Attagene CIS-FACTORIAL HepG2 Assay for human Metal Responsive Element (MRE) (AID 2282954). The conditions noted are these: HepG2 MRE cis-reporter transcription, Attagene multiplex; actives raise or lower the signal. In short, it runs like this: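 RT-PCR/capillary electrophoresis readout of reporter mRNA, 24 h post-dosing, in HepG2 cells transfected with multiplexed cis-regulated reporter constructs. Gain or loss of signal fitted bidirectionally against DMSO baseline.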

In assay [16] the target is Paired box protein Pax-6 (Homo sapiens) (UniProt P26367). The assay is described as follows: ATG_Pax6_CIS: Attagene CIS-FACTORIAL HepG2 Assay for human Paired Box 6 (PAX6) (AID 2282956). The conditions noted are these: HepG2 CIS-FACTORIAL PAX6 reporter transcription, RNA readout; actives raise or lower the signal. In short, it runs like this: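 Values derive from bidirectional curve fitting of reporter mRNA signal relative to DMSO. HepG2 cells bearing transfected cis-regulated MRTUs were exposed for 24 h; transcripts were read by RT-PCR and capillary electrophoresis.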

Assay [17] can be described thus: ATG_PXRE_CIS: Attagene CIS-FACTORIAL HepG2 Assay for human Pregnane X Receptor Element (PXRE) (AID 2282957). The note with it: HepG2 Attagene CIS-FACTORIAL PXRE reporter, mRNA; actives raise or lower the signal. Put shortly: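 Endogenous transcription factor activity in HepG2 was gauged through induction of reporter mRNA driven by a cis-regulating promoter element, sampled 24 h post-treatment. Activity was fitted in both directions against DMSO negative control.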

The nature of assay [18]: ATG_Sox_CIS: Attagene CIS-FACTORIAL HepG2 Assay for human SRY-box transcription factor (SOX) (AID 2282960). The note with it: HepG2 Attagene cis-factorial SOX reporter, mRNA; actives raise or lower the signal. In short, it runs like this: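 Gain- or loss-of-signal endpoint, fitted bidirectionally with DMSO as negative control. Based on reporter mRNA from transfected HepG2 cells harvested 24 h post-treatment and quantified via RT-PCR and capillary electrophoresis.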

For assay [19], the target named is Transcription factor Sp1 (Homo sapiens) (UniProt P08047). The assay is described as follows: ATG_Sp1_CIS: Attagene CIS-FACTORIAL HepG2 Assay for human Specificity Protein 1 (Sp1) (AID 2282961). The note with it: HepG2 Sp1 cis-reporter transcription, actives raise or lower the signal. Put shortly:
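Endpoint reflects endogenous Sp1 transcriptional activity, not an exogenous fusion protein: HepG2 cells with transfected cis-regulated reporters, 24 h dosing, RT-PCR/capillary electrophoresis mRNA read-out, DMSO-normalised bidirectional fit.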

Assay [20] is described as follows: ATG_SREBP_CIS: Attagene CIS-FACTORIAL HepG2 Assay for human Sterol Regulatory Element Binding (SREBP) (AID 2282962). The note with it: HepG2 Attagene cis-factorial SREBP reporter, mRNA; actives raise or lower the signal. Put shortly: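 Values derive from bidirectional curve fitting with DMSO as baseline. The underlying measurement is reporter mRNA from cis-element-regulated units in transiently transfected HepG2, quantified by RT-PCR and capillary electrophoresis after 24 h exposure.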

Chain of CCAAT/enhancer-binding protein beta (Homo sapiens) (P17676 whole entry, looked up): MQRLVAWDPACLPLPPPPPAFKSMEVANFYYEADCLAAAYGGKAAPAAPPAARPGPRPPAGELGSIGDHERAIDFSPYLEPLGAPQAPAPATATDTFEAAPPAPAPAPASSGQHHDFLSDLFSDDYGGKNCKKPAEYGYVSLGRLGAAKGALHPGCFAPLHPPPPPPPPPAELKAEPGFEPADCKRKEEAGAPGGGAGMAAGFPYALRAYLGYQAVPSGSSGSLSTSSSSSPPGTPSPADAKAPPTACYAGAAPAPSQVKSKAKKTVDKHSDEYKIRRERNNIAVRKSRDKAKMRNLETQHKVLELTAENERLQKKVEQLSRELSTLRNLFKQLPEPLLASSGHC
Chain of Hepatocyte nuclear factor 3-beta (Homo sapiens) (Q9Y261 whole entry, looked up): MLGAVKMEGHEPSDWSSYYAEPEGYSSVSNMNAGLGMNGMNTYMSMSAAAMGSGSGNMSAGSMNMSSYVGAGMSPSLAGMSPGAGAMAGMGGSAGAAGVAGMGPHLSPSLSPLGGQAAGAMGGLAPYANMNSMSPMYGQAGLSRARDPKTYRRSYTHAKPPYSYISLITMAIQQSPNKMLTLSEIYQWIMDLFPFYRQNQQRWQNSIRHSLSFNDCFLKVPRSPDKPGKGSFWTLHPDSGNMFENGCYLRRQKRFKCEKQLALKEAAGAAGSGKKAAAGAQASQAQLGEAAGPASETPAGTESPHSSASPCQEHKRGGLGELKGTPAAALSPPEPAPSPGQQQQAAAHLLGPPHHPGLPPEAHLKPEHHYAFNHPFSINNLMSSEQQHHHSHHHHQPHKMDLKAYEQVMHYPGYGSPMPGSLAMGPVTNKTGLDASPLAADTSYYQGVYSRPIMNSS
Chain of Transcription factor Sp1 (Homo sapiens) (P08047 whole entry, looked up, the tested form may be a part): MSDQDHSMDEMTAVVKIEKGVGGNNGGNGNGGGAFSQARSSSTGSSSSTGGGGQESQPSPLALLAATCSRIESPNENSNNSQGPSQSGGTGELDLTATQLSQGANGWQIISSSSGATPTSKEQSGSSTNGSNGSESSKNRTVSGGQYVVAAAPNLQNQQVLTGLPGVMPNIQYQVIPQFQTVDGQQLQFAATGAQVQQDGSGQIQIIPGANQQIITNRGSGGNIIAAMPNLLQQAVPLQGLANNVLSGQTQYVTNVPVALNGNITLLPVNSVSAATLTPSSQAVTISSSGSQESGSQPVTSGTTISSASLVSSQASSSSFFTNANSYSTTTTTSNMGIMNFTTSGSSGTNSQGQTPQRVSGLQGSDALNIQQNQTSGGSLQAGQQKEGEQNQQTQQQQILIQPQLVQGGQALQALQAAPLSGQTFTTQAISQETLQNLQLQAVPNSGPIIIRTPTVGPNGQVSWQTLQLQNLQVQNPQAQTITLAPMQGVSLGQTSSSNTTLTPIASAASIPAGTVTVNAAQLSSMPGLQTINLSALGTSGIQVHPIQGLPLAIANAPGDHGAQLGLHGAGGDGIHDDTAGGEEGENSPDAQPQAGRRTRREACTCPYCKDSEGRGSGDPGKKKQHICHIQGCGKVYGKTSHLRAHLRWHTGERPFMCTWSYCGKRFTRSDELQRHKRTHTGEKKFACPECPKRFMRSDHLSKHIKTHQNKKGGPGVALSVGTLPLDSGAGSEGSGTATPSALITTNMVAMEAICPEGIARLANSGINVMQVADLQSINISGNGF
Chain of Transcription factor E2F1 (Homo sapiens) (Q01094 whole entry, looked up): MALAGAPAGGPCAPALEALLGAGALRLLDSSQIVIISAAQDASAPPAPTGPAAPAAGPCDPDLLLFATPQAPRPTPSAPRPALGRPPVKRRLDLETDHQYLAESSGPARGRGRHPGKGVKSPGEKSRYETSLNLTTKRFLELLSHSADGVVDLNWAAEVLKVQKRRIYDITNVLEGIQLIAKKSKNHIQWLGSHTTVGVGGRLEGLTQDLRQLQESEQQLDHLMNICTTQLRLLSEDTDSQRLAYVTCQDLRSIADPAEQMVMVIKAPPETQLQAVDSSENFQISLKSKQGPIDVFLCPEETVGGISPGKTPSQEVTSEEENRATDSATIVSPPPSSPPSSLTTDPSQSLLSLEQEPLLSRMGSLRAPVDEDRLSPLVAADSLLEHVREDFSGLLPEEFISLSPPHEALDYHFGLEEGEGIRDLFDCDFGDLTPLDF
Chain of Paired box protein Pax-6 (Homo sapiens) (P26367 whole entry, looked up): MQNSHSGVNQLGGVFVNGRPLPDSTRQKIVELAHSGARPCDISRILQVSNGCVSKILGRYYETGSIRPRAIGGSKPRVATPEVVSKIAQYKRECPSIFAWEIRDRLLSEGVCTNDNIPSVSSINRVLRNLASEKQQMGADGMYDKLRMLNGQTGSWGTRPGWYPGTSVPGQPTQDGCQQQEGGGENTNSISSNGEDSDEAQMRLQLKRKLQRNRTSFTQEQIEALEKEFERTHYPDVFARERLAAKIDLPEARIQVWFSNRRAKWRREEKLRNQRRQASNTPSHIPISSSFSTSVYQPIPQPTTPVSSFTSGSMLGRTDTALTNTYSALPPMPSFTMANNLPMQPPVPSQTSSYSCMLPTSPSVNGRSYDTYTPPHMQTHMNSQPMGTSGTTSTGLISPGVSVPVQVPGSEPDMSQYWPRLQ

For `O=S(=O)(O)O`, the molecule was classed as inactive in assay [1], in assay [2], in [3], in [4], in [5] and in assay [6]. Besides, the outcome in assay [7], in assay [8], in assay [9], in [10], in assay [11] and in [12] was inactive. Moreover, the molecule was called inactive in assay [13], in assay [14], in assay [15], in assay [16], in assay [17] and in assay [18]. Also, the molecule was classed as inactive in [19] and in assay [20].
Regarding `C#CC1(O)CCCCC1`, the outcome in assay [1], in assay [2], in assay [3], in assay [4], in assay [5] and in [6] was inactive. Moreover, the call in [7], in assay [8], in [9], in [10], in assay [11] and in assay [12] was inactive. In addition, the call in [13], in [14], in assay [15], in assay [16], in assay [17] and in [18] was inactive. In addition, the molecule was classed as inactive in [19] and in [20].
For `CC(O)CN(CC(C)O)CC(C)O` (stereo not given), the call in [1], in assay [2], in assay [3], in assay [4], in assay [5] and in assay [6] was inactive. In addition, the outcome in assay [7], in [8], in assay [9], in assay [10], in assay [11] and in [12] was inactive. Moreover, the molecule was classed as inactive in [13], in assay [14], in assay [15], in [16], in [17] and in assay [18]. Besides, the outcome in assay [19] and in [20] was inactive.
In the case of `c1ccc2c(c1)CCCC2`, the call in assay [1], in assay [2], in assay [3], in assay [4], in assay [5] and in assay [6] was inactive. For the same molecule, the outcome in [7], in assay [8], in assay [9], in assay [10], in assay [11] and in assay [12] was inactive. Further, the outcome in assay [13], in assay [14], in [15], in assay [16], in [17] and in [18] was inactive. In addition, the molecule was called inactive in [19] and in assay [20].
For the molecule `CCOP(O)OCC`, the molecule was called inactive in assay [1], in [2], in assay [3], in assay [4], in assay [5] and in assay [6]. The outcome in assay [7], in assay [8], in assay [9], in assay [10], in [11] and in assay [12] was inactive. Also, the molecule was called inactive in assay [13], in [14], in assay [15], in assay [16], in [18] and in [19]. Besides, in [20], the molecule was classed as inactive. The concentration at half-maximal activity (AC50) in assay [17] was 30.1 µM (active).
As to `O=C1C(Cl)=C(Cl)C(=O)C(Cl)=C1Cl`, the call in assay [1], in assay [2], in assay [4], in [5], in [6] and in assay [8] was inactive. Moreover, the molecule was classed as inactive in assay [9], in assay [10], in [11], in assay [12], in [13] and in [14]. For the same molecule, the molecule was classed as inactive in assay [15], in assay [17], in [18], in [19] and in assay [20]. The AC50 in assay [3] was 66.9 µM (active); in assay [7], 137 µM (active); in assay [16] it was 132 µM (active).
With `ClC1=C(Cl)[C@]2(Cl)[C@@H]3[C@@H](Cl)[C@H](Cl)C[C@@H]3[C@@]1(Cl)C2(Cl)Cl`, the call in assay [1], in [2], in [3], in assay [4], in assay [5] and in assay [6] was inactive. Also, the result in assay [7], in [8], in assay [9], in [10], in assay [11] and in assay [12] was inactive. Also, the molecule was classed as inactive in assay [13], in [14], in assay [15], in assay [16], in assay [17] and in assay [18]. The molecule was called inactive in assay [19] and in [20].
